BAZ2B block – qHTS Assay for Inhibitors of BAZ2B; hit rate 4.4% among 360,000; AlphaScreen BAZ2B-H3K14Ac peptide displacement; Bromodomain adjacent to zinc finger domain protein 2B (Homo sapiens), Q9UIF8; Potency, µM (doses to about 114 µM), inactives show top-dose activity change, negative = inhibition, usual class: inhibitors; AID 504333, 2011; further: potency means the concentration at half of the fitted maximal effect; on the % scale 0 is the no-effect control and ±100 the full control effect; nearly all actives have a fitted effect of over 60% in size
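Inhibition is scored as reduced AlphaScreen emission. The BAZ2B/b-H3(5-23)K14Ac complex (50 nM each) in PBS pH 7.4, 0.01% Tween-20 meets compound (up to 110 uM) for 30 min at RT before bead addition.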
Six1-Eya2 inh – qHTS Assay for Inhibitors of the Six1/Eya2 Interaction; hit rate 0.56% among 360,000; activity change, % (test concentration not listed); AlphaScreen GST-Six1/His-Eya2 binding, biochemical; active compounds read low; in the data active means activity change below about -65%; inconclusive means mostly about -30% to -63%; further: on the % scale 0 is the no-effect control and ±100 the full control effect
Target sequence (O00167 whole entry, looked up): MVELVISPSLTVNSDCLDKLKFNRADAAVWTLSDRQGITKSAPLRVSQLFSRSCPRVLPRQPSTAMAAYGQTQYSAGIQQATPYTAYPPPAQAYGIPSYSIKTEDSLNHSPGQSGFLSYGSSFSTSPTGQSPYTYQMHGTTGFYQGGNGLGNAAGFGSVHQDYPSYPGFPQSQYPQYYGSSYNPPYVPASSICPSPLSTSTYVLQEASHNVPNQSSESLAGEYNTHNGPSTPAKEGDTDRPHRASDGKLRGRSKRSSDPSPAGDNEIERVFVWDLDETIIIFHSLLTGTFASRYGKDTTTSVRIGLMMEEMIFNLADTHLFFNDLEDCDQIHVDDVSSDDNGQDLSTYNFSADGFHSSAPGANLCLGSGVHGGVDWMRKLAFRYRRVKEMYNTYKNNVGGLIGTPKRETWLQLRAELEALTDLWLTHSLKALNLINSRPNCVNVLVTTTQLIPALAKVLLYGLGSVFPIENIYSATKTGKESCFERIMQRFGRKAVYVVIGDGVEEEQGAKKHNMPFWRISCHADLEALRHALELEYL
Target sequence (Q15475 whole entry, looked up): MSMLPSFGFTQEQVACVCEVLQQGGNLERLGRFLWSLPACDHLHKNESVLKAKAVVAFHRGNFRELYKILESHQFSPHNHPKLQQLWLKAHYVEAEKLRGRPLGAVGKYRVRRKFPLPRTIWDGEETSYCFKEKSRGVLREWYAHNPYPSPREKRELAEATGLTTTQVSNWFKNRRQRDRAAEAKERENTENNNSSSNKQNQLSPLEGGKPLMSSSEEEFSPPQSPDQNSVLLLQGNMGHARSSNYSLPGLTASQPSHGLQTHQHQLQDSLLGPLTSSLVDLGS
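Homogeneous AlphaScreen proximity assay pairing GST-Six1 with His-tagged Eya2 (added as 5X mix: 250 nM and 500 nM) in 50 mM Tris pH 8.0, 300 mM NaCl, 1 mM TCEP. Glutathione donor and nickel acceptor beads; 1 h, 37 °C, dark.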
HP1b chromo inh – HTS for Inhibitors of HP1-beta Chromodomain Interactions with Methylated Histone Tails | Chromobox protein homolog 1 (Homo sapiens), P83916 | AlphaScreen HP1-beta / biotin-H3K9me3 peptide binding | Potency, µM (titrated, usually from 114 µM), without a hit: top-dose activity change, negative = inhibition, most hits filed as inhibitors | hit rate 0.56% among 390,000 | AID 540317, 2011; further: potency means the concentration at half of the fitted maximal effect; nearly all actives have a fitted effect of over 70% in size
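HP1-beta protein (50 nM final) preincubated 30 min at room temperature with biotinylated H3(1-18)K9me3 peptide (50 nM) in PBS pH 7.4, 0.01% Tween-20, then compound added for 30 min. AlphaScreen streptavidin donor/nickel chelate acceptor beads (10 ug/mL final), 30 min dark, luminescence read.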
CtBP-E1A inh – qHTS Assay for Inhibitors of the CtBP/E1A Interaction | AlphaScreen GST-E1A/His-CtBP binding, 1536-well; active compounds read low | hit rate 0.49% among 340,000 | activity change, % (no concentration beside the values) | AID 651724, 2012 | CtBP / adenovirus E1A interaction (AlphaScreen); in the data active means activity change below about -65%; inconclusive means mostly about -30% to -63%; further: on the % scale 0 is the no-effect control and ±100 the full control effect
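Protein mix (5X: 125 nM each GST-E1A, His-CtBP) was incubated with pinned compound 2 h at 37 deg C in dark, in 50 mM Tris pH 8.0 buffer with 300 mM NaCl. Glutathione donor and nickel acceptor beads followed; AlphaScreen signal read after 1 h.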
JMJD2A Tudor – qHTS Assay for Inhibitors of JMJD2A-Tudor Domain; Lysine-specific demethylase 4A (Homo sapiens), O75164; AlphaScreen JMJD2A-Tudor / H3K4me3 peptide binding; Potency, µM (doses to about 114 µM), for the others: at the top dose activity change, negative = inhibition, most hits filed as inhibitors; hit rate 4.4% among 390,000; further: potency means the concentration at half of the fitted maximal effect; on the % scale 0 is the no-effect control and ±100 the full control effect; nearly all actives have a fitted effect of over 50% in size
TDP1 block – qHTS Assay for Inhibitors of Tyrosyl-DNA Phosphodiesterase (TDP1). recombinant TDP1, AlphaScreen DNA substrate cleavage. Potency, µM (series often up to 130 µM), inactives show top-dose activity change, negative = inhibition, actives largely listed as inhibitors. hit rate 0.28% among 350,000; further: potency means the concentration at half of the fitted maximal effect; on the % scale 0 is the no-effect control and ±100 the full control effect; nearly all actives have a fitted effect of over 40% in size
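Steps: enzyme plus compound, 15 min RT; add biotin/phosphotyrosine-FITC oligonucleotide (15 nM final), react 5 min; add donor/acceptor beads (10 ug/ml final), 10 min; read AlphaScreen. Tdp1 at 1 nM final.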
Starred values were filed as active, the others as inactive; ? = inconclusive; / = no result given; [ ] = dose if it differs, or a comment. Most compounds without a hit are left out; they make up all but 5.3% or so of the library. Unless noted, the call rests on the fitted dose curve; in most records, active means well fitted inhibition curve with a large enough effect; inconclusive means small, poorly fitted or top-dose-only effect; inactive means no such curve, though single readings can be large or run the other way.

SMILES	BAZ2B block	Six1-Eya2 inh	HP1b chromo inh	CtBP-E1A inh	JMJD2A Tudor	TDP1 block
CN(C)CCCN1c2ccc3ccccc3c2Sc2cccc(Cl)c21	/	4	?	-3	50µM*	/
O=C(CCn1c(=O)oc2ccccc21)NCc1ccc2c(c1)OCO2	5%	?	30%	-13	8%	-4%
CN(CC(=O)NCc1ccc(F)cc1)S(=O)(=O)c1ccc2[nH]c3c(c2c1)CCCC3	40µM*	/	-2%	/	?	7%
Cn1nc(C(=O)NCc2ccccn2)c2ccccc2c1=O	?	-4	16%	-6	22µM*	-2%
C#CCOCCOCCOCCNc1nc(N2CCN(C(=O)[C@H]([C@@H](C)CC)n3cc(CCCN=C(N)N)nn3)CC2)nc(N2CCN(C(=O)[C@H](CCCCN)n3cc(CC(C)O)nn3)CC2)n1 (stereo partly drawn)	1%	5	44%	0	-11%	-1%
CCOC(=O)OCC1OC(c2ccccc2)C=CC1OC(=O)OCC (stereo not drawn)	/	/	/	/	/	10%[21 µM]
CCOc1ccc(CNC(=O)c2ccc3nc(C(C)C)oc3c2)cc1	5%	/	9%[57 µM]	/	-16%	2%
CCCCNC(=S)NC(=O)c1ccc([N+](=O)[O-])cc1	50µM*	-29	-30%	0	?	8%
COc1ccc(/C=N\Nc2ccc([N+](=O)[O-])cc2[N+](=O)[O-])c(C(=O)O)c1OC	-38%	-1	?	/	50µM*	8%
Nc1ccccc1-c1n[nH]c(=S)s1	?	3	?	-1	28µM*	8%
C1=CC2c3ccccc3NC(c3ccncc3)C2C1 (stereo not drawn)	?	-16	?	?	45µM*	6%
O=C(Nc1ccccc1)C12CC1/C(=N\O)c1ccccc1O2 (stereo not drawn)	/	/	/	/	/	10%
CCOC(=O)c1ccc2c(c1)N(Cc1cccc(C(F)(F)F)c1)C(=O)c1ccccc1S2(=O)=O	0%	/	49%	/	?	3%
COC(=O)c1ccccc1-c1ccc(/C=C2\C(=O)N(c3ccccc3)N=C2c2ccccc2)o1	3.2µM*	-23	1.4µM*	7	?	10%
Cc1nc2ccccn2c1-c1csc(NCc2ccco2)n1	50µM*	-8	2%	-3	-34%[57.1 µM]	7%
CCOc1cc(C2C(C(=O)OC)=C(C)NC3=C2C(=O)c2ccccc23)cc(Br)c1OCC (stereo not drawn)	10µM*	/	-26%	/	13µM*	/
CCOc1ccc2nc(NC(=O)c3nc(SC(C)C)ncc3Cl)sc2c1	-11%	/	17%	/	-16%	0%
CSc1cccc(NC(=O)c2nnn(CC(=O)Nc3cc(C)cc(C)c3)c2N)c1	-16%	-1	13%	3	14µM*	1%
Cc1ccc(C(=O)O)cc1N1C(=O)c2cccc3c([N+](=O)[O-])ccc(c23)C1=O	50µM*	?	-16%	-8	56µM*	/
O=C(NC1CC(=O)N(c2ccc(F)cc2)C1)c1ccc(S(=O)(=O)N2CCCCC2)cc1 (stereo not drawn)	-15%	/	6%	/	?	0%
COc1ccc2nc(NC(=O)CNS(=O)(=O)c3cccs3)sc2c1	-7%	0	1%	1	-27%	4%
CCC1CN(C(=O)N2CCC(C(=O)NCc3ccccc3C)CC2)c2ccccc2O1 (stereo not drawn)	-23%	0	28%	3	?	2%
CCOC(=O)C1CCN(C(=O)CSc2n[nH]c(-c3ccc(F)cc3)n2)CC1	-1%	/	21%[57 µM]	/	-6%	3%
COC(=O)c1ccc(CC(=O)c2nc3ccccc3s2)cc1	-3%	-7	-5%	5	?	8%
O=C(O)c1ccccc1C(=O)NCc1ccc2c(c1)OCO2	-8%	12	?	/	32µM*	1%
SMILES	BAZ2B block	Six1-Eya2 inh	HP1b chromo inh	CtBP-E1A inh	JMJD2A Tudor	TDP1 block
COC(=O)NC(/C(C(=O)OC)=C(\C)NCc1ccccc1)c1ccco1 (stereo not drawn)	/	/	/	/	/	6%[21 µM]
CCCCCCC(=O)N(O)C1CC(=O)N(c2ccc(Cl)cc2)C1=O (stereo not drawn)	-19%	-4	40µM*	4	32µM*	10%
Cc1ccc(SC2=C(Sc3ccc(C)cc3)C(=O)c3ccccc3C2=O)cc1	3.5µM*	0	3.5µM*	-11	3.5µM*	12%
O=C(NCc1ccccc1)c1ccc(/C=N/O)nc1	56µM*	?	20%	-20	7.9µM*	2%
Cc1ccc(-c2nc3sccn3c2Nc2ccccc2C)cc1	7.1µM*	/	?	/	45µM*	10%
O=C(NC(=S)NNC(=O)c1ccc(Cl)cc1Cl)c1cccnc1	5%	0	-13%	-10	45µM*	4%
O=C1c2ccccc2C(=O)N1OS(=O)(=O)c1ccccc1	-11%	/	/	/	/	3%
COc1ccc(N2CCN(C3=CC(=O)N(c4cccc(Cl)c4)C3=O)CC2)cc1	11µM*	1	?	-2	?	9%
Cc1ccn2c(NCc3ccccc3)c(-c3cccs3)nc2c1	?	-6	-2%	-1	?	5%
COc1ccc(-c2noc(N3CCC(C(=O)Nc4ccc(C)c(F)c4)CC3)n2)cc1OC	2%	/	17%	/	3%	6%
O=C(Cc1cccs1)NNC(=S)NC(=O)c1ccccc1	10%	0	19%	4	50µM*	11%
O=C1CN(C(=O)N[C@@H](Cc2ccccc2)C(=O)N[C@@H](C(=O)O)c2ccccc2)c2ccccc2N1	-5%	2	18%	1	32µM*	2%
CCOc1ccc(/C(O)=C2/C(=O)C(=O)N(c3nc(C)c(C)s3)C2c2ccco2)cc1 (stereo not drawn)	-37%	-3	6%	-1	?	1%
COCCn1c(-c2ccccc2)csc1=Nc1cccnc1	40µM*	-4	?	?	?	5%
CCc1ccc(NC(=O)CSc2nnc(-c3nonc3NC(C)=O)n2-c2ccccc2)cc1	-7%	/	25%	/	-22%	1%
O=C(O)COc1ccccc1C(Nc1ccccn1)c1cc(Cl)c2cccnc2c1O (stereo not drawn)	40µM*	?	?	-85*	79µM*	-4%
